Source: PubChem
An excerpt weighted towards active compounds, which were near 7.4% of everything screened.
FLuc modulator = firefly luciferase modulation, counter-screen for miR-21 project; purified FLuc, Km substrates, luminescence inhibition; Potency, µM (series often up to 57.5 µM), for inactives: top-dose activity change, negative = inhibition, actives largely listed as inhibitors; P08659; 360,000 compounds, 6.9% hits;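 further: plate controls were vehicle for no effect and reference inhibitor for full effect; nearly all actives have a fitted effect of over 55% in size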
Target sequence (P08659 whole entry, looked up): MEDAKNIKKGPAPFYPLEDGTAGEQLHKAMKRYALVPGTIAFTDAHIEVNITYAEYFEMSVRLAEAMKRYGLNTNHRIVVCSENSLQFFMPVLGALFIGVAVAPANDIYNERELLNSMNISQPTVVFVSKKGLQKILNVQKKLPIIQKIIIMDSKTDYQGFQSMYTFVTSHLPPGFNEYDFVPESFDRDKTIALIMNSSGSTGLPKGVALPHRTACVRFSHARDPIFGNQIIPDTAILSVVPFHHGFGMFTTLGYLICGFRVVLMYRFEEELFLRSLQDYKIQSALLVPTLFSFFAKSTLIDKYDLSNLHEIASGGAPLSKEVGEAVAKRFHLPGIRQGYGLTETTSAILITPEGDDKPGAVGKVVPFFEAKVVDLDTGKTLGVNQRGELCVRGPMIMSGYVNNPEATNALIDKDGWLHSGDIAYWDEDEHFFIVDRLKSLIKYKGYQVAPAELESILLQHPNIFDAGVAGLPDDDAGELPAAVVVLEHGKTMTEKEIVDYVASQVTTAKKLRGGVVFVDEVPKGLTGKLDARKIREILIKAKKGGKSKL
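Purified P. pyralis luciferase, 10 nM final, with Km-level 10 uM D-luciferin and 10 uM ATP in 50 mM Tris acetate pH 7.5, 10 mM Mg acetate, 0.01% Tween-20, 0.05% BSA; 6-point qHTS titration about 60 µM downward; luminescence read.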
ELG1 genotoxic = genotoxicity induction in ELG1-luciferase HEK293T cells. HEK293T ELG1-luciferase reporter, luminescence, 16 h. Potency, µM (doses to about 46 µM), without a hit: at the top dose activity change, positive = activation, usual class: activators. 330,000 compounds, 1.3% hits. AID 504466; further: % of control where 0% means no effect; nearly all actives have a fitted effect of over 60% in size
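Cells (2,000/well) expressing the ELG1-luciferase fusion are dosed by pin tool and kept 16 hr at 37 °C, 5% CO2. Signal comes from ONE-Glo luciferase reagent after 30 min at room temperature.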
NPC1 prom act = NPC1 promoter activation | Huh7 NPC1 promoter luciferase reporter, 24 h | Potency, µM (highest dose often 9.22 µM), for inactives: top-dose activation, most hits filed as activators | 320,000 compounds, 2.4% hits; further: % of control where 0% means no effect; nearly all actives have a fitted effect of over 60% in size
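Cells: Huh7 expressing luciferase under the NPC1 promoter, 1500/well. Seeded 2 h, compound added, incubated 24 h at 37 °C. Luciferase reagent, 10 min ambient, then luminescence.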
Rab9 promoter act = activates the Rab9 promoter | Huh7 Rab9 promoter-luciferase reporter, luminescence, 24 h | Potency, µM (top dose mostly 9.22 µM), for inactives: at the highest dose activation, negative = inhibition, usual class: activators | 320,000 compounds, 2.8% hits | AID 485297; further: % of control where 0% means no effect; nearly all actives have a fitted effect of over 60% in size
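Cell-based reporter: Huh7 stable for Rab9 promoter-driven luciferase, plated in reduced-serum medium with 10% FBS at 1500 cells/well, compound-treated 24 h at 37 °C, luminescence read after 10 min reagent.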
SMN2 splice enh = increases expression of the SMN2 splice variant; HEK293 SMN2-luciferase splicing reporter, luminescence, 30-36 h; Potency, µM (titrated, usually from 46.1 µM), for inactives: at the highest dose activity change, positive = activation, hits mostly activators; 210,000 compounds, 2.8% hits; AID 1458; further: % of control where 0% means no effect; nearly all actives have a fitted effect of over 55% in size
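HEK293 cells carry an SMN2 minigene-luciferase reporter in which exon 7 inclusion puts luciferase in frame. Cells were seeded at 2000 cells/well, attached for 10-12 hours, then exposed to compounds for 30-36 hours at 37C before ONE-Glo luminescence.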
* marks the source's active call; other numbers are inactive results; [ ] = dose if it differs, or a comment. The call rests on the fitted dose curve; in most records, active means well fitted curve in the direction sought with a large enough effect; inconclusive means small, poorly fitted or top-dose-only effect, or another doubt; inactive means no such curve, though single readings can be large; an effect the other way counts as inactive or inconclusive. Potency means the concentration at half of the fitted maximal effect.

Results for C/C(=N\NC(=O)c1ccccc1O)C1C(=O)c2ccccc2C1=O ?
FLuc modulator: 13.5µM*; ELG1 genotoxic: 8.2µM*; NPC1 prom act: inconclusive; Rab9 promoter act: 27.9%; SMN2 splice enh: 10µM*

What do the screens show for `COc1cccc(CSc2nc3ccncc3n2CC(=O)Nc2ccc(OC)c(OC)c2OC)c1`?
FLuc modulator: 15.1µM*; SMN2 splice enh: inconclusive

How did O=C(/C=C/c1ccc(-c2ccccc2[N+](=O)[O-])o1)c1ccc(Br)cc1 do in these assays?
FLuc modulator: inconclusive; ELG1 genotoxic: 4.9%; NPC1 prom act: 19.4%; Rab9 promoter act: 3.1%; SMN2 splice enh: -12.6%

What do the screens show for `OCCC1CN(C2CCN(c3ccccc3)CC2)CCN1Cc1ccc(F)c(F)c1` (stereo not drawn)?
FLuc modulator: 1.7%; ELG1 genotoxic: -0.2%; NPC1 prom act: 0.0%; Rab9 promoter act: -9.6%

How did COc1cccc(NC(=O)Nc2ccc3c(c2)nnn3C)c1 do in these assays?
FLuc modulator: 6.75µM*; ELG1 genotoxic: 10.1%; NPC1 prom act: inconclusive; Rab9 promoter act: inconclusive; SMN2 splice enh: 17.8µM*

What do the screens show for `COC(=O)c1c(-c2cccs2)csc1NC(=O)COc1ccccc1`?
FLuc modulator: 6.75µM*

What do the screens show for `COc1ccc(/C=C2\CCC(C3CCCC3)C2=O)cc1Cn1nc(C)cc1C` (stereo not drawn)?
FLuc modulator: inconclusive; ELG1 genotoxic: 2.0%; NPC1 prom act: -3.5%; Rab9 promoter act: -0.5%; SMN2 splice enh: -25.8%

What do the screens show for `Cc1ccccc1NCC(=O)N/N=C\c1ccc2c(c1)OCO2`?
FLuc modulator: inconclusive; ELG1 genotoxic: 3.7%; NPC1 prom act: -4.7%; Rab9 promoter act: 9.4%; SMN2 splice enh: -4.9%

How did CC(=O)c1c(C)nn(C(=O)c2cccs2)c1C do in these assays?
FLuc modulator: 3.2%; ELG1 genotoxic: 5.0%; NPC1 prom act: -4.6%; Rab9 promoter act: 4.1%; SMN2 splice enh: -4.6%

How did CCNC(=S)NNC(=O)c1cc(C2CC2)nc2ccccc12 do in these assays?
FLuc modulator: 12µM*; ELG1 genotoxic: -1.5%; NPC1 prom act: -0.7%; Rab9 promoter act: 1.9%; SMN2 splice enh: -1.0%

How did CC(=O)Nc1ccc2[nH]ccc2c1 do in these assays?
FLuc modulator: 4.0%; ELG1 genotoxic: 3.8%; NPC1 prom act: -0.3%; Rab9 promoter act: 0.4%

What do the screens show for `CCOCCn1cnc2sc(C(=O)Nc3ccccc3C(=O)OC)c(C)c2c1=O`?
FLuc modulator: -3.9%

What do the screens show for `COc1ccc(/C(N)=N/OC(=O)c2ccc(C)c([N+](=O)[O-])c2)cc1`?
FLuc modulator: 19µM*; ELG1 genotoxic: inconclusive; NPC1 prom act: 20.3%; Rab9 promoter act: 21.3%; SMN2 splice enh: -2.4%

What do the screens show for `CN(CC(=O)Nc1ccccc1Br)C(=O)c1cc(S(=O)(=O)N(C)C)ccc1N1CCCC1`?
FLuc modulator: 4.0%; ELG1 genotoxic: -12.8%; NPC1 prom act: 3.1%; Rab9 promoter act: 0.2%

What do the screens show for `CN(C)C[C@@H](O)c1ccc(Cl)c2ccccc12`?
SMN2 splice enh: -0.4%[9.22 µM]

How did CN(C)S(=O)(=O)N1CCc2ccc(NC(=O)c3ccccc3Cl)cc2C1 do in these assays?
FLuc modulator: 10.7µM*; ELG1 genotoxic: 3.9%; NPC1 prom act: 14.9%; Rab9 promoter act: 17.2%

What do the screens show for `C[Si](C)(C)Cl`?
SMN2 splice enh: 5.2%

Results for O=C(OCc1cc(=O)n2c(n1)sc1ccccc12)c1ccc(O)cc1 ?
FLuc modulator: inconclusive; ELG1 genotoxic: inconclusive; NPC1 prom act: 9.4%; Rab9 promoter act: 18.0%; SMN2 splice enh: 20µM*

Results for N#Cc1c(/N=C/c2ccco2)sc2c1CCC2 ?
FLuc modulator: 2.39µM*; ELG1 genotoxic: 1.6%; NPC1 prom act: -2.7%; Rab9 promoter act: -0.8%

Results for COC(=O)c1ccc(/C=N\N2CCN(Cc3ccc(C)cc3)CC2)cc1 ?
FLuc modulator: 3.3%; ELG1 genotoxic: -6.4%; NPC1 prom act: 0.1%; Rab9 promoter act: 0.5%; SMN2 splice enh: -33.1%

How did O=C(c1cc(COc2c(F)cccc2F)on1)N1CCC(c2ccccc2F)C1 (stereo not drawn) do in these assays?
FLuc modulator: 15.1µM*; ELG1 genotoxic: inconclusive; NPC1 prom act: 28.7%; Rab9 promoter act: inconclusive

What do the screens show for `CC(=O)c1ccc(N2CCN(C(=O)CCS(=O)(=O)c3ccc4c(c3)NC(=O)CS4)CC2)cc1`?
FLuc modulator: -14.0%; ELG1 genotoxic: -1.6%; NPC1 prom act: 1.5%; Rab9 promoter act: -1.7%

How did CN1CCc2c(sc(/N=C/c3cc(Cl)ccc3O)c2C#N)C1 do in these assays?
FLuc modulator: 2.39µM*; ELG1 genotoxic: 16.4µM*; NPC1 prom act: 18.1%; Rab9 promoter act: inconclusive

What do the screens show for `COc1c2ccccc2c(OC)c2ccccc12`?
FLuc modulator: 4.1%; ELG1 genotoxic: 2.9%; NPC1 prom act: -12.3%; Rab9 promoter act: -12.2%; SMN2 splice enh: -15.1%

How did C=CCC(C)(O)CCc1ccccc1 (stereo not drawn) do in these assays?
SMN2 splice enh: 13.0%

How did COC(=O)[C@H]1C[C@@H]1[C@H](NC(=O)c1cc(C)nn1C)c1ccccc1 do in these assays?
SMN2 splice enh: -4.6%

How did COc1cccc(NC(=O)CN(C)C(=O)CSc2ccc3c(c2)OCCO3)c1 do in these assays?
FLuc modulator: -18.0%; ELG1 genotoxic: -0.5%; NPC1 prom act: -1.4%; Rab9 promoter act: 1.0%

Results for Cc1ccc(NC(=O)c2cc(F)c(F)cc2Cl)nc1 ?
FLuc modulator: 8.49µM*; ELG1 genotoxic: inconclusive; NPC1 prom act: 1.78µM*; Rab9 promoter act: 0.891µM*

How did Cc1nc(C)c(-c2ccc(SCc3ccccc3F)nn2)s1 do in these assays?
FLuc modulator: 10.7µM*; ELG1 genotoxic: inconclusive; NPC1 prom act: inconclusive; Rab9 promoter act: inconclusive

Results for COc1cc2c(cc1OC)CN(c1ccc([N+](=O)[O-])cc1Cl)CC2 ?
FLuc modulator: -10.5%; ELG1 genotoxic: 9.8%; NPC1 prom act: -7.2%; Rab9 promoter act: -3.5%; SMN2 splice enh: -37.4%

How did CC(=O)Nc1ccc(/C=C2\Sc3ccccc3C2=O)cc1 do in these assays?
FLuc modulator: 0.379µM*; ELG1 genotoxic: inconclusive; NPC1 prom act: -6.4%; Rab9 promoter act: 12.8%

What do the screens show for `CCOC(=O)Cc1csc(NC(=O)/C=C/c2ccccc2Cl)n1`?
FLuc modulator: 1.2µM*; ELG1 genotoxic: -7.3%; NPC1 prom act: inconclusive; Rab9 promoter act: inconclusive

What do the screens show for `Cc1c(C(=O)Nc2ccc3c(c2)OCCO3)cnn1C`?
FLuc modulator: 10.7µM*; ELG1 genotoxic: 3.66µM*; NPC1 prom act: inconclusive; Rab9 promoter act: inconclusive
